Residue numbers refer to the chain shown, from its start. Whole data set: some 16,000 sequences, median “ka relative to ugcaugu” near 0.096, cut for the highest 2% near 0.35. The sample holds the highest values, similar sequences and a random draw of the others, so the mix is not that of the screen.
T1: RBFOX1 RRM RbFoxmut (Fox-RRM*) (Homo sapiens, UniProt Q9NWB1 109-208, R118D;E147R;N151S;E152T)
T1 sequence: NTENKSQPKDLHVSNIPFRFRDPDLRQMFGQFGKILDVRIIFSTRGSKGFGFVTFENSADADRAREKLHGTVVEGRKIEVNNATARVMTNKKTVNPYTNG

B1: UCGAGAA (DNA:RNA)
RNA: GGGAGACCGGAAUUCAGAUUGUCCUCGAGAAUUAAAUCCCGUCGUAGCCACCA
DNA 1: CAATCTGAATTCCGGTCTCCC
DNA 2: TGGTGGCTACGACGGGATT
B2: UUUCGCU (DNA:RNA)
RNA: B1 RNA with C26U, G27U, A28C, A30C, A31U
DNA 1: CAATCTGAATTCCGGTCTCCC
DNA 2: TGGTGGCTACGACGGGATT
B3: UUGAACG (DNA:RNA)
RNA: B1 RNA with C26U, G29A, A30C, A31G
DNA 1: CAATCTGAATTCCGGTCTCCC
DNA 2: TGGTGGCTACGACGGGATT
B4: UUAAACG (DNA:RNA)
RNA: B1 RNA with C26U, G27A, G29A, A30C, A31G
DNA 1: CAATCTGAATTCCGGTCTCCC
DNA 2: TGGTGGCTACGACGGGATT
B5: UUGAACC (DNA:RNA)
RNA: B1 RNA with C26U, G29A, A30C, A31C
DNA 1: CAATCTGAATTCCGGTCTCCC
DNA 2: TGGTGGCTACGACGGGATT
B6: UGGACCG (DNA:RNA)
RNA: B1 RNA with C26G, G29C, A30C, A31G
DNA 1: CAATCTGAATTCCGGTCTCCC
DNA 2: TGGTGGCTACGACGGGATT
B7: GGAACGU (DNA:RNA)
RNA: B1 RNA with U25G, C26G, G27A, G29C, A30G, A31U
DNA 1: CAATCTGAATTCCGGTCTCCC
DNA 2: TGGTGGCTACGACGGGATT
B8: GAACGUU (DNA:RNA)
RNA: B1 RNA with U25G, C26A, G27A, A28C, A30U, A31U
DNA 1: CAATCTGAATTCCGGTCTCCC
DNA 2: TGGTGGCTACGACGGGATT
B9: CGGAACG (DNA:RNA)
RNA: B1 RNA with U25C, C26G, G29A, A30C, A31G
DNA 1: CAATCTGAATTCCGGTCTCCC
DNA 2: TGGTGGCTACGACGGGATT
B10: GUUAACG (DNA:RNA)
RNA: B1 RNA with U25G, C26U, G27U, G29A, A30C, A31G
DNA 1: CAATCTGAATTCCGGTCTCCC
DNA 2: TGGTGGCTACGACGGGATT
B11: UGGAACG (DNA:RNA)
RNA: B1 RNA with C26G, G29A, A30C, A31G
DNA 1: CAATCTGAATTCCGGTCTCCC
DNA 2: TGGTGGCTACGACGGGATT
B12: CGAACGU (DNA:RNA)
RNA: B1 RNA with U25C, C26G, G27A, G29C, A30G, A31U
DNA 1: CAATCTGAATTCCGGTCTCCC
DNA 2: TGGTGGCTACGACGGGATT
B13: CCGAACG (DNA:RNA)
RNA: B1 RNA with U25C, G29A, A30C, A31G
DNA 1: CAATCTGAATTCCGGTCTCCC
DNA 2: TGGTGGCTACGACGGGATT
B14: UGGACGU (DNA:RNA)
RNA: B1 RNA with C26G, G29C, A30G, A31U
DNA 1: CAATCTGAATTCCGGTCTCCC
DNA 2: TGGTGGCTACGACGGGATT
B15: CGCUCCU (DNA:RNA)
RNA: GGGAGACCGGAAUUCAGAUUGUCCCGCUCCUUUAAAUCCCGUCGUAGCCACCA
DNA 1: CAATCTGAATTCCGGTCTCCC
DNA 2: TGGTGGCTACGACGGGATT
B16: GGAGGUA (DNA:RNA)
RNA: B1 RNA with U25G, C26G, G27A, A28G, A30U
DNA 1: CAATCTGAATTCCGGTCTCCC
DNA 2: TGGTGGCTACGACGGGATT
B17: GGCCGUU (DNA:RNA)
RNA: B15 RNA with C25G, U28C, C29G, C30U
DNA 1: CAATCTGAATTCCGGTCTCCC
DNA 2: TGGTGGCTACGACGGGATT
B18: GUUUUCU (DNA:RNA)
RNA: B15 RNA with C25G, G26U, C27U, C29U
DNA 1: CAATCTGAATTCCGGTCTCCC
DNA 2: TGGTGGCTACGACGGGATT
B19: GUGAACG (DNA:RNA)
RNA: B1 RNA with U25G, C26U, G29A, A30C, A31G
DNA 1: CAATCTGAATTCCGGTCTCCC
DNA 2: TGGTGGCTACGACGGGATT
B20: UGAACGU (DNA:RNA)
RNA: B15 RNA with C25U, C27A, U28A, C30G
DNA 1: CAATCTGAATTCCGGTCTCCC
DNA 2: TGGTGGCTACGACGGGATT
B21: GAGAACG (DNA:RNA)
RNA: B1 RNA with U25G, C26A, G29A, A30C, A31G
DNA 1: CAATCTGAATTCCGGTCTCCC
DNA 2: TGGTGGCTACGACGGGATT
B22: CAGAACG (DNA:RNA)
RNA: B15 RNA with G26A, C27G, U28A, C29A, U31G
DNA 1: CAATCTGAATTCCGGTCTCCC
DNA 2: TGGTGGCTACGACGGGATT
B23: GAACGUG (DNA:RNA)
RNA: B1 RNA with U25G, C26A, G27A, A28C, A30U, A31G
DNA 1: CAATCTGAATTCCGGTCTCCC
DNA 2: TGGTGGCTACGACGGGATT
B24: GGGAACG (DNA:RNA)
RNA: B15 RNA with C25G, C27G, U28A, C29A, U31G
DNA 1: CAATCTGAATTCCGGTCTCCC
DNA 2: TGGTGGCTACGACGGGATT
B25: AGGAACG (DNA:RNA)
RNA: B15 RNA with C25A, C27G, U28A, C29A, U31G
DNA 1: CAATCTGAATTCCGGTCTCCC
DNA 2: TGGTGGCTACGACGGGATT
B26: AGAACGU (DNA:RNA)
RNA: B15 RNA with C25A, C27A, U28A, C30G
DNA 1: CAATCTGAATTCCGGTCTCCC
DNA 2: TGGTGGCTACGACGGGATT
B27: AGGACCG (DNA:RNA)
RNA: B15 RNA with C25A, C27G, U28A, U31G
DNA 1: CAATCTGAATTCCGGTCTCCC
DNA 2: TGGTGGCTACGACGGGATT
B28: UGGACAG (DNA:RNA)
RNA: B1 RNA with C26G, G29C, A31G
DNA 1: CAATCTGAATTCCGGTCTCCC
DNA 2: TGGTGGCTACGACGGGATT
B29: CCUUCUU (DNA:RNA)
RNA: B15 RNA with G26C, C27U, C30U
DNA 1: CAATCTGAATTCCGGTCTCCC
DNA 2: TGGTGGCTACGACGGGATT
B30: UCGGAUG (DNA:RNA)
RNA: B1 RNA with A28G, G29A, A30U, A31G
DNA 1: CAATCTGAATTCCGGTCTCCC
DNA 2: TGGTGGCTACGACGGGATT
B31: GAAGCGU (DNA:RNA)
RNA: B15 RNA with C25G, G26A, C27A, U28G, C30G
DNA 1: CAATCTGAATTCCGGTCTCCC
DNA 2: TGGTGGCTACGACGGGATT

Target: T1, RBFOX1 RRM RbFoxmut (Fox-RRM*)
Experiment: EMSA; HiTS-Eq, 1 nM pool, 10 min; buffer printed only for the single-RNA assays: 10 mM Tris pH 7.5, 150 mM NaCl, 3.4 mM EDTA, 0.001% NP-40, 30 C
Details: tags: His6 N-terminal (pET28a); label: 5' 32P
How it was run: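 Purified RbFox RRM (wild type or mutant) was equilibrated for 10 min in 50 µL with 1 nM of a 5′-radiolabelled pool of RNA with 7 randomized nucleotides, its flanks annealed to DNA oligonucleotides, across increasing protein concentrations. Free RNA was separated by 8% native PAGE, excised, reverse-transcribed, PCR-barcoded and sequenced on an Illumina HiSeq 2500. Relative association constants came from read-count changes of each variant against the control reaction, normalised to the cognate motif.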

| Binder | binding signal |
| --- | --- |
| B1 | 0.116 KA relative to UGCAUGU |
| B2 | 0.0799 KA relative to UGCAUGU |
| B3 | 0.39 KA relative to UGCAUGU |
| B4 | 0.0812 KA relative to UGCAUGU |
| B5 | 0.129 KA relative to UGCAUGU |
| B6 | 0.238 KA relative to UGCAUGU |
| B7 | 0.415 KA relative to UGCAUGU |
| B8 | 0.199 KA relative to UGCAUGU |
| B9 | 0.53 KA relative to UGCAUGU |
| B10 | 0.111 KA relative to UGCAUGU |
| B11 | 0.84 KA relative to UGCAUGU |
| B12 | 0.175 KA relative to UGCAUGU |
| B13 | 0.211 KA relative to UGCAUGU |
| B14 | 0.147 KA relative to UGCAUGU |
| B15 | 0.0521 KA relative to UGCAUGU |
| B16 | 0.121 KA relative to UGCAUGU |

| Binder | binding signal |
| --- | --- |
| B17 | 0.0754 KA relative to UGCAUGU |
| B18 | 0.0724 KA relative to UGCAUGU |
| B19 | 0.538 KA relative to UGCAUGU |
| B20 | 0.242 KA relative to UGCAUGU |
| B21 | 0.347 KA relative to UGCAUGU |
| B22 | 0.168 KA relative to UGCAUGU |
| B23 | 0.226 KA relative to UGCAUGU |
| B24 | 0.472 KA relative to UGCAUGU |
| B25 | 0.576 KA relative to UGCAUGU |
| B26 | 0.149 KA relative to UGCAUGU |
| B27 | 0.183 KA relative to UGCAUGU |
| B28 | 0.0526 KA relative to UGCAUGU |
| B29 | 0.0561 KA relative to UGCAUGU |
| B30 | 0.119 KA relative to UGCAUGU |
| B31 | 0.0921 KA relative to UGCAUGU |

From PMC9911399, “Two distinct binding modes provide the RNA-binding protein RbFox with extraordinary sequence specificity”
